Screening data (PubChem)
HCMV antiviral: qHTS Assay for inhibitors of the human cytomegalovirus (HCMV); actives 4.5% (n = 410,000); AID 1259415, 2018; activity change, negative = inhibition, % at 57.5 µM; HFF cells, HCMV-luciferase reporter, 72 h; hits give low values; in the data active = activity change below about -60%; inconclusive = no clear call, values can overlap the other calls; inactive = above about -39%
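Compounds were evaluated in HFFs infected with an HCMV luciferase reporter virus (MOI 1 PFU/cell). Luciferase in lysates collected 72 h post infection served as the replication measure.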
VACV Venus inh: qHTS for Stage-Specific Inhibitors of Vaccinia Orthopoxvirus: Venus Reporter Primary qHTS | Vaccinia virus Venus reporter expression, fluorescence | actives 0.46% (n = 330,000) | Potency, µM (highest dose often 36.5 µM), inactives show at the top dose activity change, negative = inhibition, actives largely listed as inhibitors; calls by dose curve; tested in A549 cells; also: potency is read from the fitted curve at half-maximal effect; nearly all actives have a fitted effect of over 30% in size
VACV mCherry inh: qHTS for Stage-Specific Inhibitors of Vaccinia Orthopoxvirus: mCherry Reporter Primary qHTS | AID 720579, 2013 | Potency, µM (titrated, usually from 36.5 µM), for inactives: at the highest dose activity change, negative = inhibition, usual class: inhibitors | Vaccinia virus mCherry reporter infection, fluorescence | actives 0.63% (n = 310,000); calls by dose curve; tested in A549 cells; also: potency is read from the fitted curve at half-maximal effect; nearly all actives have a fitted effect of over 35% in size
HCV inh: qHTS Assay for Inhibitors of Hepatitis C Virus (HCV); Huh7.5.1 HCVcc-Cre infection, luciferase reporter, 44 h; Potency, µM (titrated, usually from 41.8 µM), for the others: at the highest dose activity change, negative = inhibition, usual class: inhibitors; actives 3.4% (n = 340,000); AID 651820, 2012; active = well fitted inhibition curve with a large enough effect; inconclusive = small, poorly fitted or top-dose-only effect, or another doubt; inactive = no such curve, though single readings can be large or run the other way; also: potency is read from the fitted curve at half-maximal effect
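1,000 cells/well; 4 h culture; + compound; + HCVcc-Cre (~0.5 moi); 44 h; luciferase substrate, RT 15 min; read 15 sec.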
FMDV inh: High Throughput Screening for Foot and Mouth Disease Virus Antivirals; FMDV antiviral cell-based qHTS; Potency, µM (doses to about 57.9 µM), for inactives: top-dose activity change, negative = inhibition, hits mostly inhibitors; actives 1.2% (n = 410,000); AID 1159524, 2015; calls by dose curve; tested in HEK293T cells; also: read-out not given here; potency is read from the fitted curve at half-maximal effect; nearly all actives have a fitted effect of over 45% in size
* hit, by the source's call; i = inactive; ? = inconclusive; / = no result given; ! = not active in a repeat; [ ] = another dose, or the depositor's remark. Rows were chosen to be rich in hits. Some 7.3% of all compounds tested hit in one or more screens of this group. % is scaled to controls: 0 for no effect and ±100 for the full control effect.

SMILES	HCMV antiviral	VACV Venus inh	VACV mCherry inh	HCV inh	FMDV inh
CCOC(=O)c1sc2ccccc2c1S(=O)(=O)Nc1ccc(CC)cc1	-1.5	-27.4%	i	/	16.5%
CC1CCN2c3ccccc3CC3(C(=O)OC(C)(C)OC3=O)C2C1 (stereo unspecified)	/	-6.1%	-13.8%	/	/
COc1cccc(CNC(=O)c2ccc(CS(=O)Cc3ccc(Cl)cc3)o2)c1 (stereo unspecified)	-18.7	-7.2%	-11.6%	/	-7.6%
CCOCc1cc(CN2CCN(c3ccccc3OC)CC2)c(O)c2ncccc12	-98.5*	-28.0%	12.6µM*	/	0.0%
CCN(CC)S(=O)(=O)c1ccc(NC(=O)Nc2cccc(C(F)(F)F)c2)cc1	-105.1*	/	/	11.2µM*	?
O=C(CNc1cccc2ccccc12)N/N=C/c1ccc[nH]1	-68.0*	?	?	1µM*	-7.5%
CC(=O)c1cn(CC(=O)Nc2ccc(C)cc2C)c2ccccc12	?	?	/	5.62µM*	?
Cc1cccc(NC(=O)C2CCCN(S(=O)(=O)c3c(C)n[nH]c3C)C2)c1 (stereo unspecified)	36.5	-6.1%	i	/	-14.6%
CC1=CC(C)(C)n2c(O)c(C3=NC(=S)NC3=O)c3cc(OC(=O)c4cccc5ccccc45)cc1c32	-71.6*	0.1%	-12.9%	?	?
COc1ccc(CCN(Cc2cc3ccc(C)cc3n3nnnc23)C(C)=O)cc1OC	-100.2*	-14.5%	0.2%	-8.8%	-18.1%
COc1cccc(NC(=O)C(Nc2ccccc2)c2ccccc2F)c1 (stereo unspecified)	-67.2*	/	/	/	/
CCCS(=O)(=O)NCc1c(C)ncc2c1CCN(C(=O)/C=C/c1cccc(Cl)c1)C2	/	15.4%	-6.9%	/	-10.9%
CCN(CC)S(=O)(=O)c1ccc(N/N=C(\C)c2ccncc2)nc1	13.0	7.6%	-9.4%	?	-0.8%
CCOc1ccc(N(CC)S(=O)(=O)c2cc(Br)cc3c2N(C(C)=O)C(C)C3)cc1 (stereo unspecified)	-62.9*	-21.7%	?	/	11.2µM*
O=c1nc(/C=C/c2cccn2-c2ccc([N+](=O)[O-])cc2)cc(C(F)(F)F)[nH]1	-23.7	-29.3%	-29.8%	-4.7%	-19.6%
OC1(c2ccc3c(c2)CN(Cc2nccs2)CCO3)CCN(c2ccccc2F)CC1	/	0.0%	-11.7%	/	-15.3%
C=C1C=C(C(F)(F)F)n2ncc(C(=O)NCc3ccc(F)cc3)c2N1	/	-13.9%	-0.2%	/	/
CN(C)CCC=C1c2ccccc2CCc2ccccc21	?	-16.0%	?	?	?
Cn1c(=O)oc2cc(S(=O)(=O)NCCC(=O)Nc3ccc(F)cc3F)ccc21	9.3	-4.1%	-8.4%	/	-5.1%
Cc1ccc(S(=O)(=O)Nc2cc(Cl)c(O)c3ncccc23)cc1	-98.2*	?	?	?	-12.1%
FCCCOc1ccc(-c2nccc(-c3ccccn3)n2)cc1	141.6	/	/	-18.4%	50.9%
Clc1ccc2c(c1)-c1[nH]ncc1CS2	-61.3*	-26.3%	i	-23.0%	-14.4%
O=C(Nc1nc2cc3c(cc2s1)OCO3)C1=COCCO1	-70.8*	-26.5%	?	?	-83.3%
O=C(NC1CCCc2ccccc21)c1ccccc1 (stereo unspecified)	?	-22.0%	-16.1%	14.2%	1.2%
Cc1ccccc1NC(=O)CSc1nc(-c2ccccc2)cn1-c1ccccc1F	-21.0	-8.3%	-13.3%	/	-1.4%
SMILES	HCMV antiviral	VACV Venus inh	VACV mCherry inh	HCV inh	FMDV inh
COC(=O)c1c(C)sc(-c2c(-c3ccc(F)cc3)[nH]c3[nH]c(=O)[nH]c(=O)c23)c1O	-10.6	-5.3%	0.6%	/	-8.4%
CCc1ccc(S(=O)(=O)c2nnn3c2nc(Nc2ccc(F)cc2)c2cc(Cl)ccc23)cc1	-5.9	?	?	/	-10.6%
Cc1c(CCC(=O)NCCc2ccccc2F)c(=O)oc2cc(O)ccc12	-17.1	-7.9%	-13.5%	/	-9.8%
O=C(Nc1ccccc1)c1nnsc1S(=O)c1ccc(Cl)cc1 (stereo unspecified)	-103.7*	?	/	0.5%	-16.4%
Cc1c(C(=O)Nc2cccc(C(F)(F)F)c2)oc2ccc(S(=O)(=O)N3CCC4(CC3)OCCO4)cc12	-11.1	-25.3%	-14.8%	/	15.8µM*
Cc1c(CCNC(=O)C(C)(C)C)sc2nc(-c3ccc(F)cc3)nn12	-91.0*	-29.6%	-25.8%	/	?
O=C(Nc1ccc(C(=O)NCC2CCN(Cc3ccccc3F)CC2)cc1)C1=CSCCO1	-15.9	/	/	-8.6%	5.9%
O=C(/C=C/c1ccc(O)c(O)c1)O[C@@H]1C[C@](O)(C(=O)O)C[C@@H](O)[C@H]1O	-60.2*!	-9.3%	-6.6%	?	-19.6%
CC(C)C1CCC(C(=O)N[C@H](Cc2ccccc2)C(=O)O)CC1 (stereo partly specified)	/	-12.5%	-9.1%	/	-12.2%
S=c1nc[nH]c2c1sc1nc(-c3ccccc3)c3c(c12)CCCC3	?	?	14.1µM*	-2.6%	-29.4%
c1ccc(N(c2ccccc2)c2nc(N3CCCC3)nc(-n3ccnc3)n2)cc1	-66.3*	/	/	?	?
Cc1ccnc(NC(=S)NC(=O)/C=C/c2ccccc2)c1	22.1	-2.7%	-14.3%	-9.2%	/
Cc1cc(S(=O)(=O)N2CCCCC2)ccc1OCC(=O)N1CCCC1	?	-10.7%	-12.6%	-22.5%	-15.2%
O=C(OCc1cc(=O)n2nc(-c3cccs3)sc2n1)c1ccc(Cl)cc1	4.6	-4.0%	-11.6%	/	-10.3%
COc1ccc(NC(=S)N2CCCC(c3nc4ccc(C)cc4[nH]3)C2)c(OC)c1 (stereo unspecified)	-87.1*	/	/	?	-5.5%
Cc1ccc(S(=O)(=O)N2CCOCC2)cc1C(=O)OC(C)C(=O)c1ccccc1 (stereo unspecified)	-38.7	-16.3%	?	3.55µM*	-18.1%
CCCn1c(NCc2ccccc2NS(=O)(=O)c2ccc(C)cc2)nc2ccccc21	-25.7	?	?	?	15.2%
O=C(Nc1c(F)cc(F)cc1F)c1cccn(Cc2ccccc2)c1=O	-36.0	-7.4%	-13.7%	-21.8%	-11.7%
Cc1ccc(CN2CCSc3ccc(C(=O)NCc4cccnc4)cc32)cc1	60.5	/	/	25.1µM*	21.2%
CC(=O)c1cccc(NC(=O)CSc2ccc(-c3ccco3)nn2)c1	-29.1	-8.9%	-20.4%	?	?
C[C@@H](NC(=O)c1nc[nH]c1C(=O)NCCCCCNC(=O)OC(C)(C)C)c1ccccc1	1.2	?	-6.9%	?	-8.6%
CCOc1ccc(CCNC(=O)Cn2ncn3c(cc4ccccc43)c2=O)cc1OCC	-10.7	-9.7%	-10.7%	/	-5.8%
CCOc1ccccc1NC(=O)c1nn(-c2ccc(C)cc2)c(=O)n(C)c1=O	9.8	-16.1%	-17.5%	/	2.8%
